About 8,800 targets were measured; listed, in parts, are those with a hit and a random draw of the rest. About 0.5% of all pairs of compound and target were hits. A number with no mark means an inactive call.
Columns and labels:
Assay in all cases: log2 fold change, soluble protein after heating vs DMSO (PISA); higher = thermal stabilisation; K562 lysate, 10 uM; active = over 0.2 and 3.5 SD of the protein, either way, in both replicates (recomputed)
nilotinib = compound: Cc1cn(-c2cc(NC(=O)c3ccc(C)c(Nc4nccc(-c5cccnc5)n4)c3)cc(C(F)(F)F)c2)cn1 [nilotinib]
In short: (§1)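 Thermal stability, expressed as log-two fold change relative to solvent controls, is given from duplicates. Crude K562 extract in PBS pH 7.4 with 1 mM MgCl2, at 1 mg/mL protein, was treated with 10 μM compound for 30 min and heated in aliquots for 3 min across 48°C-58°C. After pooling, adjustment to 0.5% NP-40 at 4°C and centrifugation at 21,000xg for 90 min, supernatant protein was measured by TMTpro 16plex LC-MS/MS with channel sums equalised.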

[1] = compound: Cc1nc(Nc2n[nH]c3c2CN(C(=O)N[C@H](CN(C)C)c2ccccc2)C3(C)C)c2sccc2n1
In short: as §1

dasatinib = compound: Cc1nc(Nc2ncc(C(=O)Nc3c(C)cccc3Cl)s2)cc(N2CCN(CCO)CC2)n1 [dasatinib]
In short: as §1

[2] = compound: Cc1ncc(-c2ccnc(Nc3ccc(S(C)(=O)=O)cc3)n2)n1C(C)C
In short: as §1

[3] = compound: Cn1cc(-c2ccc3c(c2)CCN3C(=O)Cc2cccc(C(F)(F)F)c2)c2c(N)ncnc21
In short: as §1

quisinostat = compound: Cn1cc(CNCC2CCN(c3ncc(C(=O)NO)cn3)CC2)c2ccccc21 [quisinostat]
In short: as §1

tipifarnib = compound: Cn1cncc1[C@@](N)(c1ccc(Cl)cc1)c1ccc2c(c1)c(-c1cccc(Cl)c1)cc(=O)n2C [tipifarnib]
In short: as §1

[4] = compound: NC(=O)Nc1cc(-c2cccc(F)c2)sc1C(=O)N[C@H]1CCCNC1
In short: as §1

[5] = compound: NC(=O)c1cnc(N[C@@H]2CCCC[C@@H]2N)nc1Nc1cccc(-n2nccn2)c1
In short: as §1

[6] = compound: NC1(c2ccc(-c3nc4ccn5c(=O)[nH]nc5c4cc3-c3ccccc3)cc2)CCC1
In short: as §1

[7] = compound: NCC(=O)Nc1ccc(-n2nc(C(F)(F)F)cc2-c2ccc3c(ccc4ccccc43)c2)cc1
In short: as §1

vorinostat = compound: O=C(CCCCCCC(=O)Nc1ccccc1)NO [vorinostat]
In short: as §1

silmitasertib = compound: O=C(O)c1ccc2c(c1)nc(Nc1cccc(Cl)c1)c1ccncc12 [silmitasertib]
In short: as §1

[8] = compound: O=C1NC(=O)C(c2cnc3ccccn23)=C1c1cn2c3c(cc(F)cc13)CN(C(=O)N1CCCCC1)CC2
In short: as §1

entospletinib = compound: c1cn2cc(-c3ccc4cn[nH]c4c3)nc(Nc3ccc(N4CCOCC4)cc3)c2n1 [entospletinib]
In short: as §1

UniProt Q66K74, sequence (Q66K74 whole entry, looked up): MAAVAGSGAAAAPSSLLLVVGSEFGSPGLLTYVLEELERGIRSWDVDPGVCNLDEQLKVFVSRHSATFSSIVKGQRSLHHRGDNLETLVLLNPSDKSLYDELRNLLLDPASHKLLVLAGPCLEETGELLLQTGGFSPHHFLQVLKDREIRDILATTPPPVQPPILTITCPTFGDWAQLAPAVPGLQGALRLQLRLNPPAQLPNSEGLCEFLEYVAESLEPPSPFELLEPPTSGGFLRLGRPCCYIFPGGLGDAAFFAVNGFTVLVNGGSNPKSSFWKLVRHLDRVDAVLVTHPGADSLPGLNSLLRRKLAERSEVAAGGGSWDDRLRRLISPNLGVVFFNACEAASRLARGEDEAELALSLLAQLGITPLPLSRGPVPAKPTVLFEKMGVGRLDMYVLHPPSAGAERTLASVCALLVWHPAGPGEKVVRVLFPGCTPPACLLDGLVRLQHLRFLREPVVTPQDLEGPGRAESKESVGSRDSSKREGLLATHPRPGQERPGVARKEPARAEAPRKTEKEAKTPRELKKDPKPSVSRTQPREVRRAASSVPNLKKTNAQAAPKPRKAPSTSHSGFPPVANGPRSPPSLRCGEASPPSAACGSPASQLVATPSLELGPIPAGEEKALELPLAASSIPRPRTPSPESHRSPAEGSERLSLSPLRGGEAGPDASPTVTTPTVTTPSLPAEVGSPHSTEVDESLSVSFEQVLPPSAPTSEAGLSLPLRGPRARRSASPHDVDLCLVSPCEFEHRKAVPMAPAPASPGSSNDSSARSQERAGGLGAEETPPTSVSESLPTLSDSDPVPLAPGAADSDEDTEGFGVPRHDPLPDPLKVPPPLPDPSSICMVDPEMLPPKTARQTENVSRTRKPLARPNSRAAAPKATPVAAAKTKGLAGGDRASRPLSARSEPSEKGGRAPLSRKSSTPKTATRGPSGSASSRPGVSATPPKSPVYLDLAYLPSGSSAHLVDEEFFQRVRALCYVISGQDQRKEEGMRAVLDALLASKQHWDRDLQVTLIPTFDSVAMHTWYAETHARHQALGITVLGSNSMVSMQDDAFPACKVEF
UniProt Q9H0B6, sequence (Q9H0B6 whole entry, looked up): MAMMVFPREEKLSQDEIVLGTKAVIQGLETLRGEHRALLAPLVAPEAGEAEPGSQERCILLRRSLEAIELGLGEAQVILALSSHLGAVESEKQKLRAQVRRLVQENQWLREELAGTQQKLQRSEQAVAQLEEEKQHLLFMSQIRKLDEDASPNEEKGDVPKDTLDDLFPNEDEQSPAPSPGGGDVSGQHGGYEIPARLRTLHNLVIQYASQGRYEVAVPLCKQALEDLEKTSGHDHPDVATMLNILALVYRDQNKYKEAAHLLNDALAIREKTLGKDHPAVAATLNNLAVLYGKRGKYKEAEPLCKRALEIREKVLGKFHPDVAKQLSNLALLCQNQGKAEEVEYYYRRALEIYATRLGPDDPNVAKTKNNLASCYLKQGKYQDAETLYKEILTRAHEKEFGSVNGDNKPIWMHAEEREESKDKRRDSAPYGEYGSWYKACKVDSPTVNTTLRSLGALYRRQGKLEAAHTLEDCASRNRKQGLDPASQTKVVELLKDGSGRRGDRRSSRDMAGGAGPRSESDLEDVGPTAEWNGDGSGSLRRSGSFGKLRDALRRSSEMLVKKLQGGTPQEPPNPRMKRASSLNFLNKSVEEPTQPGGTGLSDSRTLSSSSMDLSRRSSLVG
UniProt O15021, sequence (O15021 whole entry, looked up): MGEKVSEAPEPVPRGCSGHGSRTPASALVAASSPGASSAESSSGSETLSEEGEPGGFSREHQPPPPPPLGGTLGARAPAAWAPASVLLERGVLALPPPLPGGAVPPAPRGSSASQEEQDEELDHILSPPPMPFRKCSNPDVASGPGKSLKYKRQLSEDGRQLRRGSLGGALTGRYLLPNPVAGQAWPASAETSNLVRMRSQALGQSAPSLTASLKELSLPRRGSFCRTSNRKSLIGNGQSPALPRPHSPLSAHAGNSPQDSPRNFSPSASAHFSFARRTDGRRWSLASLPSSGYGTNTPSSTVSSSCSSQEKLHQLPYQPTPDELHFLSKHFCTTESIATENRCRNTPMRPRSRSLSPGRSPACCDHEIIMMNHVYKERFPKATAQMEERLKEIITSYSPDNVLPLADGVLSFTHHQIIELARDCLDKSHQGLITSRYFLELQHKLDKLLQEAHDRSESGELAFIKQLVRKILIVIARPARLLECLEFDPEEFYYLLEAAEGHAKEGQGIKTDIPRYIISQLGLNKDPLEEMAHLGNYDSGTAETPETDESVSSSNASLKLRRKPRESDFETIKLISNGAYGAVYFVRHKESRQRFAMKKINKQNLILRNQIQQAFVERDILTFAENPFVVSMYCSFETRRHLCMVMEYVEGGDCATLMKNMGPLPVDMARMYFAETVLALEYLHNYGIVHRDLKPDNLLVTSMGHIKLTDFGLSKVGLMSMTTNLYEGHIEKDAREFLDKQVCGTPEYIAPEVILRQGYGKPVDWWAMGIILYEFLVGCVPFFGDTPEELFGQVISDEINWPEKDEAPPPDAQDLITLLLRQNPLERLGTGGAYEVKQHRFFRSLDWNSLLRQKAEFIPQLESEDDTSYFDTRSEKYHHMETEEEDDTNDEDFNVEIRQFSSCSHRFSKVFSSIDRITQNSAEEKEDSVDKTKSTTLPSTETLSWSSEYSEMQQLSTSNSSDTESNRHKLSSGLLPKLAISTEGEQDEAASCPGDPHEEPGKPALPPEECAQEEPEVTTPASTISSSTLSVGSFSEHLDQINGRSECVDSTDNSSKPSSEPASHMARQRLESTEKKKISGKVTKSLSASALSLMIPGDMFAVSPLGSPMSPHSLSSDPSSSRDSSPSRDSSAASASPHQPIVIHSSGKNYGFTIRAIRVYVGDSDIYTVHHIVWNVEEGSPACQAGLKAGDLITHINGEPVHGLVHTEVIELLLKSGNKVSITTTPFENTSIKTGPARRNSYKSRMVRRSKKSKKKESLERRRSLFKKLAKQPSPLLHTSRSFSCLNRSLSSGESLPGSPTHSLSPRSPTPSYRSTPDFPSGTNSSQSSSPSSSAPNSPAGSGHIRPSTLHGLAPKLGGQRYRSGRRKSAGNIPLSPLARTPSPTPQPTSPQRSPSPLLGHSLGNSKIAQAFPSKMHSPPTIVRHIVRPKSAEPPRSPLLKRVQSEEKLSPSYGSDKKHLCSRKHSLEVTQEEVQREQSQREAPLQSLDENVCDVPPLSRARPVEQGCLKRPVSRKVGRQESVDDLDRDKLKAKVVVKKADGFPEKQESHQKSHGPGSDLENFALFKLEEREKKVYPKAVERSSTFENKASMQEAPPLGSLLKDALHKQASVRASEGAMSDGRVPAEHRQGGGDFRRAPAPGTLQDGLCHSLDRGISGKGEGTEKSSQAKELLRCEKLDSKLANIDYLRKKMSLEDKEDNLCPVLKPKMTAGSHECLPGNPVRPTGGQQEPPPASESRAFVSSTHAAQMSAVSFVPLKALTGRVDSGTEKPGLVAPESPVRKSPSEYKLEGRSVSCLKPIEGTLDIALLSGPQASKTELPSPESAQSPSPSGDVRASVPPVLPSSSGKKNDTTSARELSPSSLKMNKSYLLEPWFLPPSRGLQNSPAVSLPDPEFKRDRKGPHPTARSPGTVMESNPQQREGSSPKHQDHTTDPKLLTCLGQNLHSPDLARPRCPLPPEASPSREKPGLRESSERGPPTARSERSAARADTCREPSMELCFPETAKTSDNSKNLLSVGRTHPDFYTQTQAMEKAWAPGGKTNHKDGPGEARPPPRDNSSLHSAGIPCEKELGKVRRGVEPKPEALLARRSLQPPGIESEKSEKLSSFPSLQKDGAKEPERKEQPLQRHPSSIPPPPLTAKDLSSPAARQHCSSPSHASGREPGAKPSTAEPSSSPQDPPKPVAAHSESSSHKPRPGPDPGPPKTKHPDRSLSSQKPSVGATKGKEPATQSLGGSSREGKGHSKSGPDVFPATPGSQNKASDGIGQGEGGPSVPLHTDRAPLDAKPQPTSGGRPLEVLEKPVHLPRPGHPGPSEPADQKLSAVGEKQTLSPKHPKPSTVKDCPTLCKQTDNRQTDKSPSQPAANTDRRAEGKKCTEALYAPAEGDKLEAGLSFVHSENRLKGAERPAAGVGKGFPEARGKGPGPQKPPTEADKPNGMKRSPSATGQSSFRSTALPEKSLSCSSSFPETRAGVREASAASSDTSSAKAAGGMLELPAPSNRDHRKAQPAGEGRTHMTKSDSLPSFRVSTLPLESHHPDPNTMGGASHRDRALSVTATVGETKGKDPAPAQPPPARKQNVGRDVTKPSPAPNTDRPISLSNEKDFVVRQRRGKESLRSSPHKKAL
UniProt O95777, sequence (O95777 whole entry, looked up): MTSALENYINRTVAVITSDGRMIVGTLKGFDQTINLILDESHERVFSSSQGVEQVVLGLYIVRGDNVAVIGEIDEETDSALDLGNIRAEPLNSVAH
UniProt Q9Y448, sequence (Q9Y448 whole entry, looked up): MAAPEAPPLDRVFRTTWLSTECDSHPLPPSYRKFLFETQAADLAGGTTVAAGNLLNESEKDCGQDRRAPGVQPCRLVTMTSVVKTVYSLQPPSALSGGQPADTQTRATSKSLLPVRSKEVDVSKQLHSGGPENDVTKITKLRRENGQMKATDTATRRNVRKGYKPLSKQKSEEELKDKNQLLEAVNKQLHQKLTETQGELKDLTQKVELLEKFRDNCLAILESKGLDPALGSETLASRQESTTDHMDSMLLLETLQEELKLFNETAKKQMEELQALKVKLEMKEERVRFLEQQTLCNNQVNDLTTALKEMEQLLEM
UniProt Q7Z3D4, sequence (Q7Z3D4 whole entry, looked up): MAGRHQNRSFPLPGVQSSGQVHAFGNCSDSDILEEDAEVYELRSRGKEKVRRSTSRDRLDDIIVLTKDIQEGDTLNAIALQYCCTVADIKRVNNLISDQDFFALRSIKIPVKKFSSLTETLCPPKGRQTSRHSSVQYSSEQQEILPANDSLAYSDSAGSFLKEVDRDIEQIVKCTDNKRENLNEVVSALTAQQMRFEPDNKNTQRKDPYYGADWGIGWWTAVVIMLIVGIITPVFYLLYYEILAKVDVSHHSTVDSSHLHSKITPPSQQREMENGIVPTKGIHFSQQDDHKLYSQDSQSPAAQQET

Target	log2 fold change (nilotinib)	log2 fold change [1]	log2 fold change (dasatinib)	log2 fold change [2]	log2 fold change [3]	log2 fold change (quisinostat)	log2 fold change (tipifarnib)	log2 fold change [4]	log2 fold change [5]	log2 fold change [6]	log2 fold change [7]	log2 fold change (vorinostat)	log2 fold change (silmitasertib)	log2 fold change [8]	log2 fold change (entospletinib)
LSM8 (UniProt O95777)	0.132	0	0.012	0.045	0.004	-0.043	0.048	-0.02	-0.035	0.033	-0.052	0.063	-0.011	0.009	0.028
MED12 isoform 2 (UniProt Q93074)	-0.017	-0.025	-0.024	-0.009	0.01	-0.05	0.005	0.034	0.019	0.002	0.003	-0.466 (active)	-0.044	-0.008	-0.012
KNSTRN (UniProt Q9Y448)	0.012	0.03	-0.048	-0.071	-0.005	0.165	0.033	-0.02	-0.002	-0.01	-0.018	-0.054	0	0.057	0.02
LYSMD3 (UniProt Q7Z3D4)	-0.096	-0.293	-0.083	0.171	-0.068	-0.037	0.352 (active)	-0.022	0.057	0.023	0.01	0.095	-0.022	-0.029	0.028
LPIN1 isoform 7 (UniProt Q14693)	-0.032	0.026	-0.107	0.182	0.028	-0.032	-0.104	0.035	-0.04	0.003	0.052	-0.489 (active)	-0.014	0.004	-0.193
MAST4 (UniProt O15021)	-0.078	0.114	0.001	0.08	0.04	0.104	0.012	0.073	0.021	0.059	-0.073	-0.381	0.281	-0.025	0.018
KLC2 (UniProt Q9H0B6)	0.016	0.013	-0.062	0.067	0.041	-0.017	0.063	0.012	0.013	-0.036	0.01	-0.348 (active)	-0.005	-0.061	0.034
LSG1 (UniProt Q9H089)	0.003	0.015	0.102	0.026	0.137	-0.091	-0.004	0.115	-0.014	0.032	-0.074	-0.052	0.043	0.096	0.139
MAP1S (UniProt Q66K74)	0.007	-0.022	-0.007	-0.009	0.009	-0.006	0.02	0.026	0	0	0.006	-0.242 (active)	-0.004	-0.025	0.01

Source: the supplement of paper PMC10849652
